These results are taken from PMC7819943, “Rice protein-binding microarrays: a tool to detect cis-acting elements near promoter regions in rice”.

The full ranking holds about 68,000 sequences; the median of “fluorescence intensity (a.u.)” is about 9,100, and the highest 2% start at about 16,000. Shown is part of a subset that was picked to be rich in the highest values.

The target of this assay is OsWRKY34 (Oryza sativa, UniProt Q0JBA9 1-250). Put plainly: protein-binding microarray (RPBM); PBS, 2% BSA, 51.3 ng/ul salmon testes DNA, 50 uM zinc acetate, 200 nM TF, 25 C, 1 h; high values mean tight binding. Particulars: protein: recombinant; tags: N-terminal polyhistidine and DsRed monomer fusion (pET32a); label: CyDye5-dUTP incorporated in the synthesized complementary strand; 3' TTTTT single-stranded linker to array surface; dsDNA, one strand shown. In a few lines: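 An Axon 4000B scanner gave the binding signal as per-feature fluorescence intensity in arbitrary units. This followed washing of a custom Agilent array that had been incubated for 1 h at 25 °C with 200 nM protein in PBS, 2% BSA, salmon testes DNA and 50 µM zinc acetate. The proteins were transcription factors fused at the N-terminus to polyhistidine and DsRed, expressed in E. coli BL21-CodonPlus and purified on Ni–NTA.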
Sequence of OsWRKY34 (Q0JBA9 entry or part of it): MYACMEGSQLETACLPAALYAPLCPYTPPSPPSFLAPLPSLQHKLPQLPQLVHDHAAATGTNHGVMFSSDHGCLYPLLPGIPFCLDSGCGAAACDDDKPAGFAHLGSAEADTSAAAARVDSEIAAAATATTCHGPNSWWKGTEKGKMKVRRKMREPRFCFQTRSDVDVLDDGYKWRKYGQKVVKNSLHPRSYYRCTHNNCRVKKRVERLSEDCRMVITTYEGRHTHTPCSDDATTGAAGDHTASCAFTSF
Take “AACCTACTAGCTAGCTTAGTGTACTCTGTGTACTGTATATCGGAGTCACCTAGTGCAG”: the binding signal was 8190 fluorescence intensity (a.u.).

For “AATCTCCGTGGCGAGGGTGGGGTCGGAGGTGGTCATGTCGCGGAGTCACCTAGTGCAG”, the binding signal was 9290 fluorescence intensity (a.u.).

On to “GATGTGGATTTGGGATGTTAATTTGATTTGGGATTTGGGGCGGAGTCACCTAGTGCAG”, for which the binding signal is 10600 fluorescence intensity (a.u.).

As to “AGTTTGTGTGTGTAGGAAAGTTTTGATGTGATGAAAAAGTCGGAGTCACCTAGTGCAG”, the binding signal is 8680 fluorescence intensity (a.u.).

On to “AACTATTTTCATCCCTCGAGGACATATCTCCTCGTTGTTTCGGAGTCACCTAGTGCAG”, for which the binding signal is 11100 fluorescence intensity (a.u.).

As to “CTTATGTCTCACTAAATATTTACTTTTGCCATCGGCAAATCGGAGTCACCTAGTGCAG”, the binding signal is 8080 fluorescence intensity (a.u.).

Turning to “GGGTTATTCTTTGCATGATATTTGACGTTTTTTCTCGCTGCGGAGTCACCTAGTGCAG”, the binding signal is 9920 fluorescence intensity (a.u.).

Consider “CGTTCCACCGCCGCGCCTCTTCCCCGCCCCGATCGGCTGCCGGAGTCACCTAGTGCAG”, for which the binding signal was 8810 fluorescence intensity (a.u.).

On to “TCAACACAGCAACGTTTCACTTTCATATCATCTGATTATTCGGAGTCACCTAGTGCAG”, for which the binding signal is 8470 fluorescence intensity (a.u.).

Take “CTGCTGTGTTGCACATTTTTCTGCTCTGTATACCTATAATCGGAGTCACCTAGTGCAG”: the binding signal is 12200 fluorescence intensity (a.u.).

With “CCCTCCGTTTCAAAATGTTTGATACCGTTGACTTTTTAGCCGGAGTCACCTAGTGCAG”, the binding signal was 21200 fluorescence intensity (a.u.).

For the sequence “TGATGTTACTTTGATTTGGGGTTTGATTTGGGAATATGCACGGAGTCACCTAGTGCAG”, the binding signal is 13500 fluorescence intensity (a.u.).

Turning to “TGTGAGTAGTTTGTGGTTGGGAGTGTAACGGGTGGGGTGGCGGAGTCACCTAGTGCAG”, the binding signal is 16900 fluorescence intensity (a.u.).

Regarding “ATATCATGTTTATTATCTTGTTATTTTGGATTAAAATATGCGGAGTCACCTAGTGCAG”, the binding signal was 9720 fluorescence intensity (a.u.).

As for “CACTAAAGTTTCATTGGGTTTTCAGTTTTCACTTCATTATCGGAGTCACCTAGTGCAG”, the binding signal is 10700 fluorescence intensity (a.u.).

Consider “CGATACTTTCATGGGTGGGTCCTATGTTGCACGGTTGGTTCGGAGTCACCTAGTGCAG”, for which the binding signal was 22900 fluorescence intensity (a.u.).

Consider “AGTTTTGGGGTGAATTCAATTGAGGTTGCTACAGTTTAATCGGAGTCACCTAGTGCAG”, for which the binding signal is 8760 fluorescence intensity (a.u.).

With “TCGCTAGTAGCTGTTGCTGCCTCTCCACCGCGTCCCTCTCCGGAGTCACCTAGTGCAG”, the binding signal is 11000 fluorescence intensity (a.u.).

On to “TTTTATAAATTCGAGCGTGTGCGGGTTTCGTTTTCTCACTCGGAGTCACCTAGTGCAG”, for which the binding signal is 9840 fluorescence intensity (a.u.).

For “ACATGTGGGGCCTATTTATTTCTTTTTTTTTAAAAAAAAACGGAGTCACCTAGTGCAG”, the binding signal is 8480 fluorescence intensity (a.u.).

Regarding “TAGATCAATACTGCCTAACGAACTTTTTTTTTTTTTTACGCGGAGTCACCTAGTGCAG”, the binding signal was 16400 fluorescence intensity (a.u.).

In the case of “TTGTTGGGTGGGGACGTGGGGTGGGGTTCATGGAGTGGTTCGGAGTCACCTAGTGCAG”, the binding signal is 24800 fluorescence intensity (a.u.).

Turning to “CCTTTGACTTTTTGATAAACGTTTGACCTTTCGTCTTATTCGGAGTCACCTAGTGCAG”, the binding signal is 22800 fluorescence intensity (a.u.).

“GAAAAGCCACTAATCTCCAACCTCGTCTACACTTCTCCAACGGAGTCACCTAGTGCAG”: the binding signal is 8970 fluorescence intensity (a.u.).

For the sequence “ATTTTTTATTTCTTTTGTTTCAAATTTCAGTTCTTTTTATCGGAGTCACCTAGTGCAG”, the binding signal was 9720 fluorescence intensity (a.u.).

Take “ATCAAAGTTGCTGGGGTTAATTTGGGTTCTTGGTTGTGAACGGAGTCACCTAGTGCAG”: the binding signal was 15600 fluorescence intensity (a.u.).

With “GTTGACGTCTCCCAAGTGCCACACCCGCCGCCACGTCACTCGGAGTCACCTAGTGCAG”, the binding signal is 8880 fluorescence intensity (a.u.).

“AACGTTTGATTTTTCATTTCTCTTATTACTGACTTATTTACGGAGTCACCTAGTGCAG”: the binding signal was 9850 fluorescence intensity (a.u.).

Regarding “AATCCATAATTAGTAAATATTTACTGTAGCACCATATTGTCGGAGTCACCTAGTGCAG”, the binding signal is 9810 fluorescence intensity (a.u.).

“GACTGATTTGTTTTTTTTTTCTCCCGGTTTTTTCGACGGACGGAGTCACCTAGTGCAG”: the binding signal was 9270 fluorescence intensity (a.u.).

For “TTGTAAGTTAGGGACCTGTTGTATCTGATTTTTTGGTTGACGGAGTCACCTAGTGCAG”, the binding signal was 8210 fluorescence intensity (a.u.).

On to “GATCTGACCGGATTTTGCGGTGGGGTTTTCTTTTTTGGGTCGGAGTCACCTAGTGCAG”, for which the binding signal was 12200 fluorescence intensity (a.u.).

Take “CACCACCCAGATCTGTCTCGTCTCTGTTCTTGCCTTCGCTCGGAGTCACCTAGTGCAG”: the binding signal is 11900 fluorescence intensity (a.u.).

As to “GAGGAGGAGGAGGAGGAGGAGGAGGATGCGGGTGGTGGTGCGGAGTCACCTAGTGCAG”, the binding signal is 10500 fluorescence intensity (a.u.).

Take “GGCCTTGTTCGGTTGGTCCGGGAATGACTGGGGTTGGGCTCGGAGTCACCTAGTGCAG”: the binding signal is 9210 fluorescence intensity (a.u.).

For “TATCCGATCCATGGCGTTCTCTTGAGTCCAGAGAGTATTTCGGAGTCACCTAGTGCAG”, the binding signal was 8460 fluorescence intensity (a.u.).

Regarding “CTTATCTCATTTTATCTCGGTTTTTGTTAACTTGTTTTTTCGGAGTCACCTAGTGCAG”, the binding signal is 18200 fluorescence intensity (a.u.).

Regarding “TCTTTTTTTTTTTCATTATTGTTTGAATATTGATTTCACACGGAGTCACCTAGTGCAG”, the binding signal was 8780 fluorescence intensity (a.u.).

“ATCCCAAAATAATGTGTTCGGGTGGGCGGGCGGGAAATATCGGAGTCACCTAGTGCAG”: the binding signal is 23000 fluorescence intensity (a.u.).

For “CTCATCCGAGTGGGTGGGCGGGGAGAGATCTAGGGCTTGCCGGAGTCACCTAGTGCAG”, the binding signal was 11700 fluorescence intensity (a.u.).

On to “TGACTTTTTAGCACATGTTTGACTGTTCGTCTTATTCAAACGGAGTCACCTAGTGCAG”, for which the binding signal is 10200 fluorescence intensity (a.u.).

In the case of “GCATCTCCACAGTCCACACTGTGCGCGCCATTCTTATCCTCGGAGTCACCTAGTGCAG”, the binding signal is 14100 fluorescence intensity (a.u.).
